Laboratory results from the supplement of paper PMC6555819.

Legend:
Test in all cases: PBM binding z-score (relative to random genomic background probes); higher = stronger binding; sequences stand for … in GC…GCGATTGACAGCGTAGAATGAAGG
[1] = system: FXR:RXRa (NR concentration 270 nM, RXRa partner concentration 90 nM)
How it was run: (§1)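 Custom Agilent 4×180K protein-binding microarrays carried double-stranded probes, each with a 34-nt variable region. These regions held direct-repeat seeds, single-nucleotide variants, half-site ablations and random human genomic background sequences. Ligand-free nuclear receptor dimers were incubated on the arrays for 1 h, antibodies against each partner (one per run) detected binding, and scanned fluorescence was regression-normalized. Binding z-scores take the random background probes as reference.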

[2] = system: LXRa:RXRa (NR concentration 270 nM, RXRa partner concentration 90 nM)
How it was run: as §1

[3] = system: LXRa homodimer (NR concentration 270 nM)
How it was run: as §1

[4] = system: LXRb:RXRa (NR concentration 270 nM, RXRa partner concentration 90 nM)
How it was run: as §1

[5] = system: LXRb homodimer (NR concentration 270 nM)
How it was run: as §1

[6] = system: PPARa:RXRa (NR concentration 270 nM, RXRa partner concentration 90 nM)
How it was run: as §1

[7] = system: PPARg:RXRa (NR concentration 180 nM, RXRa partner concentration 90 nM)
How it was run: as §1

[8] = system: PPARg:RXRa 270nM:90nM, anti-RXR (NR concentration 270 nM, RXRa partner concentration 90 nM)
How it was run: as §1

[9] = system: PPARg:RXRa 30nM:10nM, anti-RXR (NR concentration 30 nM, RXRa partner concentration 10 nM)
How it was run: as §1

[10] = system: PPARg:RXRa 90nM:30nM, anti-RXR (NR concentration 90 nM, RXRa partner concentration 30 nM)
How it was run: as §1

Row | Sequence | PBM binding z-score [1] | PBM binding z-score [2] | PBM binding z-score [3] | PBM binding z-score [4] | PBM binding z-score [5] | PBM binding z-score [6] | PBM binding z-score [7] | PBM binding z-score [8] | PBM binding z-score [9] | PBM binding z-score [10]
1 | ATCTCTAGATAACAAGTTCAGTGAAAGAGAGGAC | 0.459 | 0.495 | 0.398 | 0.384 | 0.4 | 0.365 | 0.657 | 0.541 | 0.363 | 0.315
2 | CCTAGCAGGCCAATCTGGGTCAATCAAGGCTTGA | 0.324 | 1.22 | -0.656 | 0.742 | -1.17 | 3.09 | 1.49 | 1.95 | -0.105 | 1
3 | TCTAGTTGCTCAAAGGTCACACACTCGAAATGCG | 5.09 | 5.26 | 3.7 | 5.39 | 1.49 | 5.88 | 6.32 | 6.78 | 6.1 | 6.91
4 | CCTTACGGGTCAAGGTTATAGCTCGGGTGGTACG | 5.6 | 3.71 | 0.385 | 3.06 | 0.274 | 5.04 | 4.42 | 4.35 | 1.57 | 3.44
5 | TCCTGTAGATCAGCAGGTTAAGAAAGCTGGCCAA | 0.47 | 0.36 | -0.398 | 0.304 | -0.639 | 0.87 | -0.289 | 1.6 | 2.43 | 1.83
6 | TAGCCTAGGTCATTGGGCCAGTAGAGTACGCATC | 3.86 | 3.33 | 0.509 | 2.17 | -0.0447 | 3.92 | 3.68 | 3.97 | 0.744 | 2.76
7 | AGAATGAGGTTATTAAGATCTGGGAATTGCGGTC | 1.76 | 1.89 | 0.216 | 1.26 | -0.139 | 2.79 | 0.924 | 1.47 | 0.36 | 0.922
8 | ATCTCTAGGTAAAATTCAGTGAAAGATCGATAGA | 0.583 | 0.493 | 0.422 | 0.121 | 0.916 | 0.171 | 0.606 | 0.699 | 0.552 | 0.917
9 | GCTAGCAGCCCATTTGGGTCACTCAATGACGGGC | -0.281 | -0.586 | -0.832 | -0.285 | -0.892 | 0.853 | 0.291 | 0.0178 | -0.724 | -0.506
10 | GGAACGAGGGCAAAGTCGATAGCATCTGTCGACG | 0.356 | 0.379 | -0.902 | -0.096 | -0.476 | 1.74 | 1.97 | 2.58 | 0.954 | 2.36
11 | CAGCCTAGGTAAGGGCCAGTATAGGAGGAACGTT | -0.618 | -0.931 | -0.62 | -1.05 | -1.17 | -0.738 | -0.026 | -0.51 | -0.469 | -0.635
12 | TCATATAGGTAAGGGTGAAAGTCGAACGATATGA | 0.857 | 0.803 | -0.00999 | 0.694 | -0.563 | 2.47 | 2.7 | 3.29 | 3.87 | 3.72
13 | ATCGAAAGGTCGAAGATGAGTATACCCACCCGAA | 3.83 | 3.21 | 0.43 | 2.41 | 0.732 | 4 | 2.52 | 2.37 | 1.04 | 1.8
14 | GCATATAGGTAATACAGGGTGAAAGTCCGATTGT | 0.317 | 0.746 | -0.223 | 0.369 | -0.0682 | 1.92 | 1.44 | 1.47 | 0.819 | 0.965
15 | CCGACTGGCGCAAAGGTTACCATACTCAGTACGA | 0.725 | 1.29 | -0.0542 | 1.78 | -0.938 | 3.45 | 5.96 | 6.74 | 4.81 | 6.59
16 | CCAGACAGGAGAAAGGTAACTCAGTCTGGTACGC | -0.00582 | -0.0922 | -0.373 | -0.0883 | -0.51 | 0.347 | 0.817 | 1.46 | 0.169 | 0.958
17 | TCTTGTAGATCAAAGGTTGAGAAAGCCGAAGCCT | 0.89 | 0.864 | -0.12 | 0.541 | -0.308 | 3.14 | 5.99 | 6.2 | 5.78 | 6.91
18 | CCGACTGGGGCAGAAAGGTTACGATACCATCCGG | 0.702 | 0.832 | -0.247 | 1.01 | -0.887 | 2.34 | 2.25 | 3.05 | 0.964 | 2.25
19 | CGTCAAAGTTCAACTAAGATAACGTAAAGCACGC | 6.92 | 6.3 | 4.03 | 4.14 | 2.68 | 5 | 4.94 | 5.19 | 2.56 | 4.27
20 | TCTTGTAGATTAGCAGGTTAAGAAAGCTGGCCAA | 0.383 | 0.641 | 0.135 | 0.57 | -0.424 | 0.897 | -0.494 | 1.4 | 2.55 | 2.07
21 | GCTTACGGGTCAAAGGTTATATCATGAATAGAAT | 7.77 | 6.12 | 1.25 | 5.78 | 1.03 | 6.94 | 11.4 | 9.51 | 10.9 | 11.1
22 | ATCGAAAGGTCGTGTGGTGAGTATACAGAAAGGC | 4.91 | 4.22 | 0.724 | 3.43 | 1.53 | 4.84 | 3.01 | 3.37 | 1.38 | 2.57
23 | AGAATGAGGTTATACGTGGATCAGGGAAGAAAGT | 2.49 | 2.03 | 0.117 | 1.91 | 0.299 | 3.25 | 1.82 | 2.19 | 0.672 | 1.49
24 | TAGCCTAGGTCATTGAGCCAGTATAGTACGCATC | 4.4 | 3.31 | 0.78 | 2.32 | 0.252 | 3.48 | 1.95 | 1.97 | 0.417 | 1.11
25 | CAAACTGGGTCACGAAAGGTCAAAGTCGAATGAC | 7.32 | 8.03 | 6.63 | 7.01 | 2.08 | 6.6 | 10.5 | 8.52 | 6.44 | 8.43
